Experimental data taken from the supplement of paper PMC6555819.

Key:
Assay in all cases: PBM binding z-score (relative to random genomic background probes); higher = stronger binding; sequences stand for … in GC…GCGATTGACAGCGTAGAATGAAGG
[1] = test system: PPARg:RXRa DBDmut IVT, anti-RXR (DBD mutation: RXRa K156A/R161A, NR concentration 270 nM, RXRa partner concentration 90 nM)
How it was run: (§1)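 The probes on custom Agilent 4×180K protein-binding microarrays were double-stranded, with 34-nt variable regions bearing direct-repeat seeds, single-nucleotide variants, half-site ablations and random human genomic background sequences. Incubation lasted 1 h with ligand-free nuclear receptor dimers in PBS pH 7.4, 2% milk, 0.02% Triton X-100, 1 mM DTT, 0.2 mg/mL BSA and 0.4 mg/ml salmon testes DNA. Antibodies against each partner (one per run) detected bound dimers, and fluorescence scans were regression-normalized. Binding z-scores take the random background probes as reference.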

[2] = test system: PPARg:RXRa IVT, anti-PPARg (NR concentration 270 nM, RXRa partner concentration 90 nM)
How it was run: as §1

[3] = test system: PPARg DBDmut:RXRa IVT, anti-PPARg (DBD mutation: PPARg1 K132A/R137A, NR concentration 270 nM, RXRa partner concentration 90 nM)
How it was run: as §1

[4] = test system: PPARg DBDmut IVT, anti-PPARg (DBD mutation: PPARg1 K132A/R137A, NR concentration 270 nM)
How it was run: as §1

[5] = test system: PPARg homodimer (NR concentration 180 nM)
How it was run: as §1

[6] = test system: PXR:RXRa (NR concentration 270 nM, RXRa partner concentration 90 nM)
How it was run: as §1

[7] = test system: PXR homodimer (NR concentration 270 nM)
How it was run: as §1

[8] = test system: RARa:RXR (NR concentration 270 nM, RXRa partner concentration 90 nM)
How it was run: as §1

[9] = test system: RARa homodimer (NR concentration 270 nM)
How it was run: as §1

[10] = test system: RARb:RXRa (NR concentration 270 nM, RXRa partner concentration 90 nM)
How it was run: as §1

[11] = test system: RARb homodimer (NR concentration 270 nM)
How it was run: as §1

[12] = test system: RARg:RXRa (NR concentration 270 nM, RXRa partner concentration 90 nM)
How it was run: as §1

[13] = test system: RARg homodimer (NR concentration 270 nM)
How it was run: as §1

[14] = test system: RXRa DBDmut IVT, anti-RXR (DBD mutation: RXRa K156A/R161A, NR concentration 90 nM)
How it was run: as §1

[15] = test system: RXRa homodimer (NR concentration 180 nM)
How it was run: as §1

[16] = test system: THRa:RXRa (NR concentration 90 nM, RXRa partner concentration 90 nM)
How it was run: as §1

[17] = test system: THRa homodimer (NR concentration 90 nM)
How it was run: as §1

[18] = test system: VDR homodimer (NR concentration 270 nM)
How it was run: as §1

Sequence	PBM binding z-score [1]	PBM binding z-score [2]	PBM binding z-score [3]	PBM binding z-score [4]	PBM binding z-score [5]	PBM binding z-score [6]	PBM binding z-score [7]	PBM binding z-score [8]	PBM binding z-score [9]	PBM binding z-score [10]	PBM binding z-score [11]	PBM binding z-score [12]	PBM binding z-score [13]	PBM binding z-score [14]	PBM binding z-score [15]	PBM binding z-score [16]	PBM binding z-score [17]	PBM binding z-score [18]
CCGACTGGGGCATAACGTTACCATAAGCCAGCCC	2.66	1.66	-0.938	-1.07	-0.33	-0.824	-0.237	-0.522	0.566	0.162	-0.131	-0.0174	0.122	-0.083	-0.0796	-0.497	-0.431	-0.0002
ATATGTAGGTTACATCCGGGTAATTCAGGCTATG	7.57	7.21	4.3	3.2	1.34	0.541	0.614	1.19	0.484	1.22	0.673	1.08	1.06	0.788	0.887	2.3	0.727	0.278
CCTATTAGTTGACCATAAGGGCAACCAAAGCTCG	0.357	0.63	0.3	0.552	1.72	1.18	1	1.47	2.44	1.62	2.24	1.55	1.14	0.788	0.828	2.02	1.47	0.747
ATCTCTAGGTAAAAGTTCAATGAATCCCGAGGAT	2.16	4.28	1.95	1.61	2.08	3.09	2.8	2.86	1.09	2.64	3	2.3	2.41	1.29	2.4	1.71	0.132	2.73
TCTAGTTGGTAAAAGGTCACACACTCGAAATGCG	3.1	5.1	1.72	2.8	5.34	5.37	2.68	6.35	5.12	4.93	5.28	6.21	5.8	2.17	6.64	4.08	2.3	2.75
TCTAGTTGGTCAAAGGTCACAAACTCGAAATGCG	3.16	5.98	1.2	1.06	3.78	5.56	1.54	6.79	3.07	4.77	4.92	6.76	6.07	1.79	7.88	3.84	1.73	2.43
TGAATGAGGATAAAGATCAGGGAACGTGGCGTCG	-0.598	0.0508	-0.331	-0.373	-0.144	-0.614	-0.0385	-0.537	-0.101	-0.238	-0.895	0.0209	0.399	-0.871	-0.0726	1.33	0.0902	-0.316
CCTACCGGGCCATTCAGAGGTCATTGATCATATG	0.333	1.62	-0.171	-0.538	2.87	5.36	2.87	5.57	0.404	3.29	4.14	4.98	3.36	0.918	3.86	3.65	1.73	4.05
TCAGACAGGAGAAGGTAACTCAGGTACGCAGTCG	2.06	-0.153	-0.44	-0.387	0.0505	0.125	-0.21	0.759	0.536	0.225	-0.2	0.286	0.356	1.23	0.47	0.913	0.177	-0.0806
TAGCCTAGGTCAGATAGGGCCAGTATACGCTATA	0.509	1.38	0.269	0.324	0.391	1.37	-0.14	0.802	-0.488	3.05	1.93	2.8	3.74	-0.288	1.41	4.03	0.0301	-0.0363
CCAGACAAGTGAAAGGTAACTCAGTCTGGTACGC	-0.0186	0.0117	-0.187	-0.255	0.888	0.0621	-0.0763	0.166	0.124	0.247	0.344	0.201	0.303	0.272	0.604	0.291	-0.287	0.0715
CCAGACAGGTGAAACGTAACTCAGTCTGGTACGC	2.48	0.769	-0.823	-0.558	0.378	-0.325	-0.322	0.0493	0.128	0.621	0.0638	0.203	0.432	0.0553	0.53	-0.118	-0.567	-0.448
TAGCCTAGGTCATTGGGACAGTATAGTACGCATC	3.11	3.8	1.3	0.736	2.9	1.78	-0.233	2.5	0.512	3.75	2.92	3.97	4.51	1.52	3.13	2.95	1.14	1.44
AGAATGAGGTTAGGATCAGGGAAACAGAATACAT	1.28	1.5	1.12	0.953	1.27	0.668	0.603	0.932	1.08	1.37	1.09	1.15	0.965	0.213	1.37	2.13	0.948	0.389
GATACAGGGTCAAGCCCAGAGTACGCGTATTGAT	3.47	4.08	0.821	-0.0259	2.23	3.87	0.125	4.85	0.476	4.53	3.52	5.73	5.47	2.9	6.59	3.45	0.87	2.39
ACAGACAGGTGATGAAGGTAACTCACGCTATCAT	0.262	0.375	0.0319	-0.0294	0.0571	0.00932	0.106	0.165	0.142	0.289	0.275	0.28	0.546	-0.0205	0.483	0.491	-0.113	0.0793
